8 compounds from PubChem BioAssay (EPA / NIEHS) can be followed below.

Values joined by “and” are separate entries in the source; they are usually repeats but may differ in a detail not shown here. Equal entries are not always repeated. Inconclusive results are not listed. The source holds several records for some structures; these can differ, active in one and inactive in another. Active and inactive are the calls of the source. The calls were made as follows, unless noted: active = hit-call score of the fitted dose curve at least 0.9, where 1 is the maximum; inactive = score below 0.9.

Experiment [1] is described as follows: CCTE_Shafer_MEA_dev_AB: CCTE's Alamar Blue Assay for Cytotoxicity in the Neural Network Formation Assay, Shafer Lab (AID 2284083; active = hit-call score of the fitted dose curve at least 0.9, where 1 is the maximum;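 also: resazurin reduction fluorescence as viability of cultured neurons; twelve days of exposure from plating with re-dosing on DIV 5 and 9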). In short, it runs like this:
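Resazurin fluorescence, relative to DMSO, gauges viability after twelve days of exposure that began at plating of rat cortical neurons (1.5 x 10^5 cells/well, 48-well MEA); treatment renewed with full medium exchange on DIV 5 and 9.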
Background: The colour change of resazurin is a common sign of viable cells or microbes.

Experiment [2] in a line: CCTE_Shafer_MEA_acute_LDH: CCTE's Lactate Dehydrogenase Assay for Cytotoxicity in the Neural Acute Assay, Shafer Lab (AID 2284086; active = hit-call score of the fitted dose curve at least 0.9, where 1 is the maximum;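 also: active means LDH release rises above DMSO vehicle level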). In a few lines:
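LDH released during 40 min compound exposure of primary rat cortical cultures, quantified by absorbance at 490 nm in collected medium. Fitting direction positive versus DMSO vehicle.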

Experiment [3] is described as follows: CCTE_Shafer_MEA_dev_mutual_information_norm: CCTE's Neural Network Formation Assay for Mutual Information Normalization, Shafer Lab (AID 2284091).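 As to AC50: mutual information between electrodes summarised as area under curve across four recording days; potency is for a decrease in mutual information relative to DMSO.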 In a few lines:
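Shared information across electrodes, tracked on days 5, 7, 9 and 12 of network development and collapsed as trapezoidal area under the curve. Rat cortical cultures were treated continuously from plating, with treatment renewed at feeds on DIV 5 and 9; DMSO baseline, negative-direction fit.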

Experiment [4] can be described thus: CCTE_Shafer_MEA_dev_correlation_coefficient_mean: CCTE's Neural Network Formation Assay for Mean Correlation Coefficient, Shafer Lab (AID 2284093).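 As to AC50: well mean pairwise spike train correlation integrated as AUC over recording days 5 to 12; potency fitted for loss of correlation relative to DMSO vehicle wells.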 In a few lines: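 Primary rat cortical neurons on PEI-coated 48-well MEA plates (16 electrodes/well) were exposed from plating day 0 through DIV12, with compound renewed at DIV5 and 9. Pairwise spike correlations were averaged per well; trapezoidal AUC across DIV5, 7, 9, 12.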

A short description of experiment [5]: UKN2_HCS_IMR90_neural_migration: University of Konstanz (UKN) Leist Lab Neural Crest Cell Migration Assay in human induced IMR90 Pluripotent Stem Cells (UKN2) (AID 2284204). The note with it: actives raise or lower the signal. In a few lines:
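High-content imaging of calcein-AM and Hoechst stained cells quantifies migration into a stopper-defined gap after 24 h compound exposure. Neural crest cells from IMR90 iPSC migrated 24 h in EGF/FGF N2-S medium before dosing; DMSO baseline.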

Experiment [6] can be described thus: IUF_NPC1b_proliferation_BrdU_72hr: Leibniz Research Institute for Environmental Medicine (IUF) 72-hour Neural Progenitor Cell Bromodeoxyuridine (BrdU) Proliferation Assay (NPC1b) (AID 2284207). In short, it runs like this: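 Human fetal cortex-derived (GW 16-19) neural progenitor spheres, 0.25-0.35 mm, one per well in EGF/FGF proliferation medium, exposed to compound for 72 h at 37C, pH 7.2-7.6. BrdU incorporation over the final 16 h read by luminescence ELISA, relative to DMSO.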

Experiment [7] is described as follows: IUF_NPC1a_proliferation_area_72hr: Leibniz Research Institute for Environmental Medicine (IUF) 72-hour Neural Progenitor Cell Proliferation Area Assay (NPC1a) (AID 2284208). In short, it runs like this: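 Spheres of 0.3 mm are plated singly in growth-factor medium and exposed from day 0. After three days at 37C and 5% CO2, sphere area is measured by phase contrast imaging, with activity referenced to DMSO.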

Experiment [8] is described as follows: IUF_NPC1_viability_72hr: Viability Assessment at 72 hours in the Leibniz Research Institute for Environmental Medicine (IUF) Neural Progenitor Cell Proliferation Assay (NPC1) (AID 2284209). In a few lines: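 Viability was measured by resazurin-to-resorufin fluorescence (alamar blue) after 72 h of continuous exposure without compound renewal. Each well held one hNPC sphere (gestational week 16-19 fetal cortex, 0.25-0.35 mm) cultured in EGF/FGF proliferation medium at 37C and pH 7.2-7.6.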

The nature of experiment [9]: CCTE_Mundy_HCI_Cortical_Synap_Neur_Matur_NeuriteSpotCountPerNeuriteLength: CCTE's Synaptogenesis and Neurite Maturation Assay in rat cortical cells for Neurite Spot Count per Neurite Length, Mundy Lab (AID 2284210). In short, it runs like this:
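Synaptophysin spots per unit neurite length, measured by automated imaging of MAP2/synaptophysin/Hoechst-stained neurons. Cultures from rat cortex received chemical at DIV 7 with media change through DIV 12; glial growth arrested by AraC at DIV 5; DMSO baseline.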

Experiment [10] can be described thus: CCTE_Mundy_HCI_Cortical_Synap_Neur_Matur_BPCount: CCTE's Synaptogenesis and Neurite Maturation Assay in rat cortical cells for Branch Point Count, Mundy Lab (AID 2284211). In a few lines:
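HCI read-out of branch points from MAP2/synaptophysin/Hoechst immunofluorescence; rat cortical cultures, AraC DIV 5, dosing DIV 7, fixed DIV 12; fit in positive direction vs DMSO baseline.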

Experiment [11] is described as follows: CCTE_Mundy_HCI_Cortical_NOG_NeuriteLength: CCTE's Neurite Outgrowth Assay in rat cortical cells for Neurite Length, Mundy Lab (AID 2284213).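 As to AC50: neurites imaged about 48 to 50 h after chemical exposure began.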 In a few lines: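 First, rat primary cortical cells were plated and, 2 h later, given test chemical as a 1/10 dilution. Finally, βIII-tubulin immunostaining enabled automated imaging of neurite length.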
Experiment [12] is described as follows: CCTE_Mundy_HCI_Cortical_Synap_Neur_Matur_NeuriteLength: CCTE's Synaptogenesis and Neurite Maturation Assay in rat cortical cells for Neurite Length, Mundy Lab (AID 2284214). In a few lines:
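Neurite length quantified by automated high-content imaging of MAP2, synaptophysin and Hoechst staining. Rat cortical cells received chemical from DIV 7 to DIV 12 […], glial growth arrested by AraC at DIV 5; DMSO baseline.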

A short description of experiment [13]: CCTE_Mundy_HCI_Cortical_Synap_Neur_Matur_NeuriteSpotCountPerNeuron: CCTE's Synaptogenesis and Neurite Maturation Assay in rat cortical cells for Neurite Spot Count per Neuron Count, Mundy Lab (AID 2284215). In short, it runs like this:
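Rat cortical primary cultures; AraC DIV 5 to arrest glia; dosing + media change DIV 7; fixed DIV 12. Anti-MAP2/anti-synaptophysin, Hoechst nuclei; HCI puncta count per neuron, positive fitting direction vs DMSO.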

A short description of experiment [14]: CCTE_Mundy_HCI_Cortical_Synap_Neur_Matur_SynapseCount: CCTE's Synaptogenesis and Neurite Maturation Assay in rat cortical cells for Synapse Count, Mundy Lab (AID 2284218). In a few lines:
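High-content imaging of synaptophysin puncta per MAP2-positive neuron (Hoechst nuclei) in rat cortical cells exposed DIV 7–12 after glial arrest with AraC at DIV 5; decrease relative to DMSO scored.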

Experiment [15] is described as follows: CCTE_Mundy_HCI_Cortical_Synap_Neur_Matur_NeuriteCount: CCTE's Synaptogenesis and Neurite Maturation Assay in rat cortical cells for Neurite Count, Mundy Lab (AID 2284222).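 As to outcome: exposure from day 7 to day 12 in vitro with readout at day 12.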 In short, it runs like this: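 Rat cortical neurons, 96-well; AraC DIV 5; chemical + media change DIV 7; end DIV 12. Fix PFA/Hoechst, anti-MAP2 + anti-synaptophysin IF. HCI neurite count vs DMSO baseline.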

Experiment [16] is described as follows: TAMU_PeakParms_SingleDonor1434_Chronotropy: Texas A&M University (TAMU) 1.5-hr Human Induced Pluripotent Stem Cell (iPSC)-derived Cardiomyocytes Calcium (Ca+2) Flux Assay for Cardiotoxicity: Chronotropy (changes in peak frequency) (AID 2284217). The note with it: actives raise or lower the signal. In short, it runs like this:
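Beat rate, as mean Ca2+-flux peak frequency, was read from donor 1434 iPSC cardiomyocytes 90 min after exposure to 0.2–100 uM test chemical (0.5% DMSO). Wells that stopped beating were excluded; EC05 from bidirectional DMSO-referenced fitting.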

A short description of experiment [17]: CCTE_Mundy_HCI_hN2_NOG_NeuriteCount: CCTE's Neurite Outgrowth Assay in human hN2 cells for Neurite Count, Mundy Lab (AID 2284219; active = hit-call score of the fitted dose curve at least 0.9, where 1 is the maximum). In a few lines: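 In this morphology assay, hNP1-derived neurons received test chemical 2 h post-plating and were fixed two days later in warm paraformaldehyde/sucrose containing Hoechst 33342. Neurites, labelled by rabbit anti-βIII-tubulin (1:800) and Alexa Fluor-488 (1:500), were counted automatically.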

A short description of experiment [18]: CCTE_Mundy_HCI_hN2_NOG_NeuriteLength: CCTE's Neurite Outgrowth Assay in human hN2 cells for Neurite Length, Mundy Lab (AID 2284220; active = hit-call score of the fitted dose curve at least 0.9, where 1 is the maximum). In a few lines: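 Plate hNP1-derived neurons, then add chemical 2 h later as a 1/10 dilution. Stain with anti-βIII-tubulin then Alexa Fluor-488 secondary, and image automatically to measure neurite length.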
Experiment [19] can be described thus: CCTE_Mundy_HCI_hN2_NOG_NeuronCount: CCTE's Neurite Outgrowth Assay in human hN2 cells for Neuron Count, Mundy Lab (AID 2284221; active = hit-call score of the fitted dose curve at least 0.9, where 1 is the maximum). In short, it runs like this: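 Read-out is the number of betaIII-tubulin-positive neurons imaged by automated high-content analysis, with DMSO as negative control.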

Broadly, the AC50 is the concentration at which the activity in the assay is half-maximal. With `CC(C)(C)c1ccc(CSc2cnn(C(C)(C)C)c(=O)c2Cl)cc1`, the AC50 in [1] was 11.5 nM (active); in experiment [3], 1.53 nM (active); in [4] it was 1.77 nM (active); in experiment [6], 13.8 nM (active); in experiment [7], 12.6 nM (active); in experiment [9], 0.994 nM (active). Also, the AC50 was 0.559 nM (active) in [10]; 4.79 nM (active) in experiment [11]; 0.626 nM (active) in [12]; 0.469 nM (active) in [13]; 0.602 nM (active) in experiment [14]; 1.18 nM (active) in experiment [15]. Also, the compound was called inactive in experiment [2], in experiment [5] and in [8].

Turning to `O=C(O)c1nc(Cl)ccc1Cl`, the call in experiment [2] was inactive.

On to `COC(=O)N(OC)c1ccccc1COc1ccn(-c2ccc(Cl)cc2)n1`, for which the AC50 in [1] was 120 nM (active) and 25.3 nM (active); in [3] it was 57.3 nM (active) and 9.62 nM (active); in experiment [4] it was 161 nM (active) and 10.2 nM (active); in experiment [5] it was 29200 nM (active); in [6], 4100 nM (active); in experiment [7], 1440 nM (active). The AC50 in [8] is 7520 nM (active); in experiment [9] it was 82.3 nM (active); in experiment [10], 56.3 nM (active); in [11], 153 nM (active); in experiment [12], 83.8 nM (active); in experiment [13], 53.7 nM (active). Further, the AC50 in experiment [14] is 70.9 nM (active); in experiment [15] it was 105 nM (active). Moreover, in experiment [2], the outcome was inactive.

Regarding `CNC(=O)ON=CC(C)(C)SC`, the compound was called inactive in experiment [1], in [3], in experiment [4], in [6], in experiment [7] and in experiment [8]. In addition, the outcome in experiment [9], in experiment [10], in experiment [11], in experiment [12], in [13] and in experiment [16] was inactive. Further, the compound was classed as inactive in experiment [14], in experiment [17], in experiment [18], in experiment [19] and in [15].

`CC1COC(Cn2cncn2)(c2ccc(Oc3ccc(Cl)cc3)cc2Cl)O1` (stereo not drawn): the call in experiment [2] was inactive.

Turning to `CCCC1COC(Cn2cncn2)(c2ccc(Cl)cc2Cl)O1` (stereo not drawn), the compound was called inactive in [2].

For the compound `COP(N)(=O)SC` (stereo not drawn), the compound was classed as inactive in experiment [1], in [2], in [3], in [4], in [6] and in experiment [7]. For the same compound, the outcome in experiment [8], in experiment [9], in experiment [10], in experiment [11], in experiment [12] and in experiment [13] was inactive. Moreover, the compound was classed as inactive in experiment [14], in experiment [17], in [18] and in [15]. The AC50 in [10] was 25.8 nM (active).

Consider `CCOP(=S)(OCC)SCn1c(=O)oc2cc(Cl)ccc21`, for which the outcome in [2] was inactive.
